Measured values from ChEMBL document CHEMBL3988442, “University of Dundee, Small-Polar-MMV Screening Library” (2021).
For some assays here: Potency and affinity values are given separately.

How the values were obtained:
Set-up in all cases: scale not given: direction of the effect not stated beside the values
[1] = target: Protein translocase subunit SecA (Escherichia coli (strain K12)) (UniProt P10408); test: Assay to Identify E. coli SecA ATPase Inhibitors; format: functional; conditions: 30 µM
Chain of Protein translocase subunit SecA (Escherichia coli (strain K12)) (P10408 whole entry): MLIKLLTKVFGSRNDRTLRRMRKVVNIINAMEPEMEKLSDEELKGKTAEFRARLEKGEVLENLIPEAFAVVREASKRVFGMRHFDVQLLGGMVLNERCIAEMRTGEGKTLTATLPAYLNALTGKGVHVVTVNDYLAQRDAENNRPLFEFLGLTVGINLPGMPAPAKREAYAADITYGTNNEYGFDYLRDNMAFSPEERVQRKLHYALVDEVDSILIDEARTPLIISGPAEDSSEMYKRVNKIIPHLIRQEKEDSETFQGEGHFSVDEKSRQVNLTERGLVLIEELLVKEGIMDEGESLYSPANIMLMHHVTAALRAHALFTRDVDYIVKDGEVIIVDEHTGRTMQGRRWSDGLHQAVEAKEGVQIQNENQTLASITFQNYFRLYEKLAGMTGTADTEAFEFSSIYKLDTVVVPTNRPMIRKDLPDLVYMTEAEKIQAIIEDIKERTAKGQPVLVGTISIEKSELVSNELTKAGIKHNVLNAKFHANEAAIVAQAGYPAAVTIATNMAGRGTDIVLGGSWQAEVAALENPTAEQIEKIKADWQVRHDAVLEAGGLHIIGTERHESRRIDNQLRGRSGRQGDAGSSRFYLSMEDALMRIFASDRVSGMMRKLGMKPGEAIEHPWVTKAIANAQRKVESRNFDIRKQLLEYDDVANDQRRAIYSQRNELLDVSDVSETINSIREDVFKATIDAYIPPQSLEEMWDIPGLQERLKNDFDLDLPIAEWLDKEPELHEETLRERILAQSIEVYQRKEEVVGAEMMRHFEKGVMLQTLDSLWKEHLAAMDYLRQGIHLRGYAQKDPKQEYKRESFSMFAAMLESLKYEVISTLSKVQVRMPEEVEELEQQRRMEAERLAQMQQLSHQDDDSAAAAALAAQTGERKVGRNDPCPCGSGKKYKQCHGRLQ

[2] = target: T1, Ubiquitin-activating enzyme e1, putative (Leishmania donovani (strain BPK282A1)) (UniProt E9BSI1); test: Leishmania donovani Ubiquitin Activating Enzyme (LdE1); format: functional; conditions: 30 µM
T1 sequence (whole entry): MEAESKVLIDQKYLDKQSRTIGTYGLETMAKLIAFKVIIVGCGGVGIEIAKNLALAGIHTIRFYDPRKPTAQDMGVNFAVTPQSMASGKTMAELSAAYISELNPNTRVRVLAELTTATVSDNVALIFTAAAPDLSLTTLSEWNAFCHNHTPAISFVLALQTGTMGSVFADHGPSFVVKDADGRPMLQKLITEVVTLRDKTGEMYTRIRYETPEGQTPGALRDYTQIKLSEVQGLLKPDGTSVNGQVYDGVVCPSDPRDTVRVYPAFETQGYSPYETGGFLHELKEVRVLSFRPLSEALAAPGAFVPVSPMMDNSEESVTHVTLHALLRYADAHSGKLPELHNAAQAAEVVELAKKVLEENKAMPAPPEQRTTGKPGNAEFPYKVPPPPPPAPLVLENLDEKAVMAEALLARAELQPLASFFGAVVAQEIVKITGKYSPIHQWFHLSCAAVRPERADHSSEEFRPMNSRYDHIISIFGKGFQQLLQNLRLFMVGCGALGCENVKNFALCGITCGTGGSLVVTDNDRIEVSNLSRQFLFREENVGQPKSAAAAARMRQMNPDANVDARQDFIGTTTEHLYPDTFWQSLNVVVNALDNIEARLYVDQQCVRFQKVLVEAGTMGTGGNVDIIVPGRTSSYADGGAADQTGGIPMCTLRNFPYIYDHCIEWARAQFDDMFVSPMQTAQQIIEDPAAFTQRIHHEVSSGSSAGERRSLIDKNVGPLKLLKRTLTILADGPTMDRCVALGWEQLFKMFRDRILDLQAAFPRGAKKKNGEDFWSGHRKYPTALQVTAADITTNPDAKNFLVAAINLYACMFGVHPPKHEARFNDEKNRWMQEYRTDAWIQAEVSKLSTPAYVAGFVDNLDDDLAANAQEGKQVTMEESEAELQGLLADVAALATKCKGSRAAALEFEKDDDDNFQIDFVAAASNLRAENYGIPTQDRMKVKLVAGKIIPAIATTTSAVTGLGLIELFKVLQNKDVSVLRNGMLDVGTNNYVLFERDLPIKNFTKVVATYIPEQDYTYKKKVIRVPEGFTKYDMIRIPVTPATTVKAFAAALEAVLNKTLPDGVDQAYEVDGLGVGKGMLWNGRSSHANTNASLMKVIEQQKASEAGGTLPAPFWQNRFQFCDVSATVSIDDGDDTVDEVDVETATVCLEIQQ

[3] = target: Sialic acid-binding Ig-like lectin 9 (Homo sapiens) (UniProt Q9Y336); test: Hs-Siglec9 ALPHAscreen SOP 20170721; conditions: 10 µM
Chain of Sialic acid-binding Ig-like lectin 9 (Homo sapiens) (Q9Y336 whole entry): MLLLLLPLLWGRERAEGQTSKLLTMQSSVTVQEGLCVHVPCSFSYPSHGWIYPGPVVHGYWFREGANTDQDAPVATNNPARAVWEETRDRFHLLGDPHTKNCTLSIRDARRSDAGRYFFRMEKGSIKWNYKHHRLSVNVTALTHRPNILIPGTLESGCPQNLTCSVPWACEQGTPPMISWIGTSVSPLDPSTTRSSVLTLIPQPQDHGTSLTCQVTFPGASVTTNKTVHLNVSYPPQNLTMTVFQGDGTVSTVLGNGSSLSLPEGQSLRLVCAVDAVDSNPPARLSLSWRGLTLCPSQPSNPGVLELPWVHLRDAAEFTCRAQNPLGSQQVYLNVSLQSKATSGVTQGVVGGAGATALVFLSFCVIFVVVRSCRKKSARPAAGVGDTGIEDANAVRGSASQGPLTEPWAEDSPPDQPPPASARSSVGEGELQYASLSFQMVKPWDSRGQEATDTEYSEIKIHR

Trypanosoma cruzi = test: Trypanosoma cruzi phosphomannomutase and mannose-1-phosphate guanylyltransferase assay; format: functional; conditions: 10 µM
[4] = target: T2, Arginase-2, mitochondrial (Homo sapiens) (UniProt P78540); test: in vitro enzyme assay to detect the production of urea directly proportional to the activity of Arginase II; format: functional; conditions: 33.3 µM; also: in the data most compounds retested in dose-response had high values
T2 sequence (whole entry): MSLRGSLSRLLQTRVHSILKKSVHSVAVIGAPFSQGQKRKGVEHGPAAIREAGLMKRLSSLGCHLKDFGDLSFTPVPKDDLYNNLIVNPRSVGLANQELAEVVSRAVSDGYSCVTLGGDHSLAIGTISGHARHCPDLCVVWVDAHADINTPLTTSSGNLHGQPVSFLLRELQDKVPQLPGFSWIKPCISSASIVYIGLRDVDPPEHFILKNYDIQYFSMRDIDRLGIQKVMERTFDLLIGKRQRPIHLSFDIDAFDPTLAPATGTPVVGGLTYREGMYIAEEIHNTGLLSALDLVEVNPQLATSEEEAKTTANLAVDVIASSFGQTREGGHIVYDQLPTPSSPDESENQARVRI

[5] = target: T3, Proteasome subunit beta (Trypanosoma cruzi) (UniProt O96673); test: Trypanosoma cruzi proteasome chymotrypsin-like activity (TcProtChymo) assay.; also: in the data most compounds retested in dose-response had high values; format: functional; conditions: 9.37 µM
T3 sequence (whole entry): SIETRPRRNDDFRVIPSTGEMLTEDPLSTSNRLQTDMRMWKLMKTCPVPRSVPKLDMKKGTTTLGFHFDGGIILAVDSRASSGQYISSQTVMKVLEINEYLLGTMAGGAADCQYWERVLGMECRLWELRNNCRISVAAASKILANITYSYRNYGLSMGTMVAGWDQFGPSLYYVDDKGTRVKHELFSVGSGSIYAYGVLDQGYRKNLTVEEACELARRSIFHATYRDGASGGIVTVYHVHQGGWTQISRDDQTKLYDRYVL

Homo sapiens = species on record: Homo sapiens; test: To identify inhibition of the IFN signalling (Jak-Stat) pathway via expression of an eGFP reporter gene under the control of an IFN-stimulated response element (ISRE) containing MxA promoter.; format: functional; conditions: 30 µM
[6] = target: T4, Tyrosyl-tRNA synthetase, putative (Trypanosoma cruzi (strain CL Brener)) (UniProt Q4DSP6); test: Trypanosoma cruzi tyrosyl tRNA synthetase (TcYRS) _High Tyrosine SOP; format: functional; conditions: 30 µM; also: in the data most compounds retested in dose-response had high values
T4 sequence (whole entry): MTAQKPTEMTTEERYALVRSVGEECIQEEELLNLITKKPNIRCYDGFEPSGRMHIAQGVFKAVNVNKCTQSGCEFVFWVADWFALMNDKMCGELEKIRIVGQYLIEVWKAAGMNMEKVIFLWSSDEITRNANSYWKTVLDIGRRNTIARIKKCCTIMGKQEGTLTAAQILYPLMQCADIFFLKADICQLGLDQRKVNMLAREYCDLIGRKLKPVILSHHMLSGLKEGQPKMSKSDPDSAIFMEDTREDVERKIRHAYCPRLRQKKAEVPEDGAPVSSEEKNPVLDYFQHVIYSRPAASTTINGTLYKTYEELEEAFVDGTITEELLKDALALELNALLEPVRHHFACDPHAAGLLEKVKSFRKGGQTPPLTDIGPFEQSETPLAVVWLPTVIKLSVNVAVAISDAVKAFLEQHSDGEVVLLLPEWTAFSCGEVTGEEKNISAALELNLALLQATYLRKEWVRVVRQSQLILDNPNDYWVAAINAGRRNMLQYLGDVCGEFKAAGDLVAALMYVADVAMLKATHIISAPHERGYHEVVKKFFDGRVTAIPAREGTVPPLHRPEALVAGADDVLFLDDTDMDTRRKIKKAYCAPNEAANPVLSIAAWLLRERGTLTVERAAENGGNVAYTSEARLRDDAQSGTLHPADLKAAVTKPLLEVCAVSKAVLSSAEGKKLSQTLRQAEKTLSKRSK

[7] = target: T4, Tyrosyl-tRNA synthetase, putative (Trypanosoma cruzi (strain CL Brener)); test: Trypanosoma cruzi tyrosyl tRNA synthetase (TcYRS) SOP; format: functional; conditions: 30 µM
[8] = target: Chromo domain-containing protein 1 (Saccharomyces cerevisiae (strain ATCC 204508 / S288c) (Baker's yeast)) (UniProt P32657); test: ScCHD-1 Enzyme Inhibition Assay; format: functional; conditions: 30 µM; also: in the data most compounds retested in dose-response had high values
Chain of Chromo domain-containing protein 1 (Saccharomyces cerevisiae (strain ATCC 204508 / S288c) (Baker's yeast)) (P32657 whole entry, the tested form may be a part): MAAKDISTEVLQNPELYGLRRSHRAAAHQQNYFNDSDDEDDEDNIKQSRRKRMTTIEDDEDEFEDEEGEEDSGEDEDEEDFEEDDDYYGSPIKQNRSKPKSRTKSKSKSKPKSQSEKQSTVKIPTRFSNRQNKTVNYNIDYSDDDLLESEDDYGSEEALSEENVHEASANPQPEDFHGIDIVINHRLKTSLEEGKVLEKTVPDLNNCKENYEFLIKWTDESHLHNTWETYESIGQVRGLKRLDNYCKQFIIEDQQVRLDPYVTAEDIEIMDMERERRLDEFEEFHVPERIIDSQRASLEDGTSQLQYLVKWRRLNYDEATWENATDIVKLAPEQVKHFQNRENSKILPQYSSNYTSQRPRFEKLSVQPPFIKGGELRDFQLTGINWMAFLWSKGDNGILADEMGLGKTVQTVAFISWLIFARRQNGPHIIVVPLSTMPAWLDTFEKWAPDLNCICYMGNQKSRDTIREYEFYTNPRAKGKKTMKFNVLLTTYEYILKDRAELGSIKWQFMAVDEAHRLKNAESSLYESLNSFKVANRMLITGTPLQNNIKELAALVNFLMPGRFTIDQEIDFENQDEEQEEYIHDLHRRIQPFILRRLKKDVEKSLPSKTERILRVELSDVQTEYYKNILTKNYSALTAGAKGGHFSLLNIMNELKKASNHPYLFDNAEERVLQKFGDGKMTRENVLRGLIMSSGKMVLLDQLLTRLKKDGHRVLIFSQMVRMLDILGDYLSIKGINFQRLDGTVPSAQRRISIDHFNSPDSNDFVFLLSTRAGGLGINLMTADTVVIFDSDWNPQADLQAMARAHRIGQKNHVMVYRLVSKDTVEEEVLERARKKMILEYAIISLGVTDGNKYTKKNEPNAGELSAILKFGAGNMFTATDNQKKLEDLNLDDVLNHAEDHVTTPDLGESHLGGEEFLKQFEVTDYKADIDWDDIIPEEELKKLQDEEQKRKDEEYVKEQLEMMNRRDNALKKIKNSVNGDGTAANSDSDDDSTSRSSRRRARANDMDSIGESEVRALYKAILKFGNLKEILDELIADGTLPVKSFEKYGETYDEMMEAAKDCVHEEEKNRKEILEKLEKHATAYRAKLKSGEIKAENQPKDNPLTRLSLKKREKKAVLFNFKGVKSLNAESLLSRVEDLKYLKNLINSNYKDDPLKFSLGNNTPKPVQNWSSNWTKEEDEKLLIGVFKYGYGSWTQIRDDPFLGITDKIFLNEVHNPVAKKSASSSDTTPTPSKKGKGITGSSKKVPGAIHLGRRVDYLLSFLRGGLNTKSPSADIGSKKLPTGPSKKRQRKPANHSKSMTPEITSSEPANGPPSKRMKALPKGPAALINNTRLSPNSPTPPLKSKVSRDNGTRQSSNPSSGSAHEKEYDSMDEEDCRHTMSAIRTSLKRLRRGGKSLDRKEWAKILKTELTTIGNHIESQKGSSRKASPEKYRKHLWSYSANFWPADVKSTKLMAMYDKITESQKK

| SMILES | Percent Effect [1] [%] | Percent Effect [2] [%] | Percent Effect [3] [%] | Percent Effect (Trypanosoma cruzi) [%] | Percent Effect [4] [%] | Percent Effect [5] [%] | Percent Effect (Homo sapiens) [%] | Percent Effect [6] [%] | Percent Effect [7] [%] | Percent Effect [8] [%] |
| --- | --- | --- | --- | --- | --- | --- | --- | --- | --- | --- |
| CCn1cc(CN2CCCC(c3[nH]ncc3S(C)(=O)=O)C2)cn1 (stereo not given) | -3.37 | 14.7 | 8.19 | 2.56 | -0.885 | 7.55 | -4.1 | 4.23 | 15 | -23.9 |
| O=C(c1ccnnc1)N1C[C@@H](OCC2CCOCC2)[C@H]2OCCC[C@H]21 | -4.07 | 1.3 | 6.81 | 5.55 | 14.6 | 0.618 | -6.79 | 0.526 | 7.69 | 96 |
| Cc1nc(CN2CCO[C@@H]3CN(C(=O)NC(C)C)CC[C@@H]3C2)cs1 | -3.94 | 1.3 | 0.95 | -3.8 | -0.405 | 1.85 | -21.3 | 3.68 | 7.69 | -1.55 |
| Cc1cncc(C2CCCN(C(=O)c3cccn3C)C2)n1 (stereo not given) | -1.26 | 17.3 | -0.809 | 1.97 | 1.33 | 13.3 | -5.79 | 7.41 | 12.5 | -25 |
| CN(C)CC(=O)N1CCC2(CC(=O)N(c3cccc(C#N)c3)C2)C1 (stereo not given) | -7.09 | 6.49 | -3.56 | -4.58 | -5.67 | 13 | 3.5 | 2.63 | 5.13 | -1.61 |
| Cc1occc1C(=O)N1CC[C@@H](N2CCOCC2)[C@@H]1Cc1ccccc1 | -6.37 | 11.7 | 1.96 | 0.876 | -2.83 | 7.33 | 0.411 | 8.95 | 15.4 | -4.72 |
| O=C(c1cc(C2CC2)[nH]n1)N1CCCC(n2cncn2)C1 (stereo not given) | -2.3 | 7.69 | -12.5 | 4.6 | 1.23 | 8.11 | -13.2 | 2.39 | 10.8 | -2.79 |
| CN(CC(=O)N1CCCN(Cc2cscn2)CC1)c1cnccn1 | 0.471 | -18.2 | 7.79 | -4.29 | -3.07 | 0.351 | 9.75 | 0 | 4.71 | 5.41 |
| O=C(Cc1n[nH]c2ccccc12)N1CCC(Nc2cccnn2)CC1 | -6.35 | 10.4 | 4.16 | 3.36 | -7.58 | 13.2 | -4.05 | 5.88 | 11.8 | -9.11 |
| Cc1cnc(N2CCC3(CCN(CC4CC4)C3=O)CC2)nc1 | -0.786 | 16.9 | -3.91 | -4.13 | 3.65 | 8.84 | 17.8 | 8.7 | 12.5 | -11.4 |
| Cc1cc2c(cc1C(=O)N1CC[C@H](CO)[C@@H](O)C1)OCCO2 | -9.1 | 2.7 | 2.86 | 4.37 | 1.05 | 8.22 | -0.0662 | 4.79 | 12.2 | -4.74 |
| Cn1nc2c(cc1=O)CN(Cc1nc(C(C)(C)C)no1)CC2 | -2.61 | 29.3 | 6.04 | 1.41 | 4.88 | 6.19 | 21.4 | 1.58 | 2.56 | -14.7 |
| c1csc(-c2nc(CN3CCn4c(nnc4C4CC4)C3)co2)c1 | -2.65 | 5.33 | 1.96 | -3.41 | 2.66 | 9.58 | 7.72 | 6.84 | 5.13 | -5.6 |
| CC(C)c1cc(NC(=O)CN2CCNC(=O)C2)on1 | -0.0493 | 26 | -4.98 | -0.933 | -1.43 | 11.2 | 1.34 | 7.84 | 21.2 | -9.71 |
| CCCc1n[nH]cc1C(=O)N1CCC(c2nccn2CCOC)CC1 | -7.31 | 16.2 | 21.9 | 8.44 | 20.6 | 7.19 | 11 | 5.85 | 12.2 | 20.9 |
| COc1cccc(COCC(=O)N2CCCC(n3ccnc3C)C2)c1 (stereo not given) | -2.06 | -5.13 | -2.52 | 4.6 | 4.92 | -4.35 | 19.1 | -3.35 | 1.21 | 2.95 |
| Cc1ccc(NC2CCN(C(=O)c3cccc4ncccc34)CC2)nn1 | -3.89 | 5.33 | -2.08 | -0.803 | 3.99 | -1.61 | 9.09 | 13.2 | 15.4 | -8.9 |
